# Only a selection was taken, and the strongest signals are over-represented in it overall.
# B1: PX9961H-bth-557-24-557 (Bacteroides thetaiotaomicron) (protein)
# chain: EETRTEVEKKNYMNNAEEAKDVLLGVYRTNTLDAMYGYYLSILFNLGTDISQVEGSGNENFRIIPTNSFPTTQSEVQQTWAALYTGIYRANDFLERISNKIGSYTTTDKKLATLYIAEARALRGMFYFELVRRFGNVVLMTSTQMSNQNPATYVQSAPEKVYEYIEDDLLYACDILPYATDDQYRESNDYRFSKGAALGLLTKVYATWAGYPVKDESKWEAAAKTARILVESGKHGLLKDYEQLWKNTCNGTWDPTESLIEISFYSPTVSGNSDPVGRIGKWNGVKTTAIAGVRGSCAANVKVVHTFVLDWREDVSDIRRDLSIANYQYTDTKKSLWVAGASDTDESAAEKDADPTKAQKNKQNYTPAKWDIQKYVTTNSFINNDKSNVNWYFLRYADVLLLYAEALNEWKHGPDAEAYNAINAVRRRGYGNPSNTSACDLPQGLDETSFREAVRKERSYELSFEGHRRQDLIRWGIYYKTVQATAKELGYWWEGTGSPNYSVATYTEEGKHELFPIPQRDMDLCIQFNQNPKW
# How the values were obtained:
# Assay in all cases: glycan array binding signal (z-score within array); higher = stronger binding
# Settings in all cases: glycan notation: IUPAC condensed, linker removed
# [1] = molecular target: Fuc(a1-2)Gal(b1-3)GlcNAc(b1-2)Man(a1-3)[Fuc(a1-2)Gal(b1-3)GlcNAc(b1-2)Man(a1-6)]Man(b1-4)GlcNAc(b1-4)GlcNAc
# How it was run: (§1)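 Glycan array data were curated from 3228 arrays in the Consortium for Functional Glycomics database and kept only where the protein sequence was available. Glycan names were converted to IUPAC-condensed notation, and columns mapping to the same glycan were averaged. The binding signal is a within-array Z-score, averaged across arrays of the same protein sequence at different concentrations or buffers and across linkers. Negative Z-scores can be read as non-binding.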
# [2] = molecular target: Fuc(a1-2)Gal(b1-3)GlcNAc(b1-3)[Fuc(a1-2)Gal(b1-3)GlcNAc(b1-6)]GalNAc
# How it was run: as §1
# [3] = molecular target: Fuc(a1-2)Gal(b1-4)GlcNAc(b1-6)GalNAc
# How it was run: as §1
# [4] = molecular target: Fuc(a1-2)Gal(b1-4)GlcNAc6S
# How it was run: as §1
# [5] = molecular target: Fuc(a1-2)Gal3S(b1-4)GlcNAc
# How it was run: as §1
# [6] = molecular target: Fuc(a1-2)[Gal(a1-3)]Gal(b1-3)GalNAc
# How it was run: as §1
# [7] = molecular target: Fuc(a1-2)[Gal(a1-3)]Gal(b1-4)GlcNAc
# How it was run: as §1
# [8] = molecular target: Fuc(a1-2)[Gal(a1-3)]Gal(b1-4)[Fuc(a1-3)]GlcNAc
# How it was run: as §1
# [9] = molecular target: Gal(a1-3)Gal(b1-3)GlcNAc(b1-2)Man(a1-3)[Gal(a1-3)Gal(b1-3)GlcNAc(b1-2)Man(a1-6)]Man(b1-4)GlcNAc(b1-4)GlcNAc
# How it was run: as §1
# [10] = molecular target: Gal(a1-3)Gal(b1-3)[Fuc(a1-4)]GlcNAc(b1-2)Man(a1-3)[Gal(a1-3)Gal(b1-3)[Fuc(a1-4)]GlcNAc(b1-2)Man(a1-6)]Man(b1-4)GlcNAc(b1-4)GlcNAc
# How it was run: as §1
# [11] = molecular target: Gal(a1-3)Gal(b1-4)Glc
# How it was run: as §1
# [12] = molecular target: Gal(a1-4)Gal(b1-3)GlcNAc(b1-2)Man(a1-3)[Gal(a1-4)Gal(b1-3)GlcNAc(b1-2)Man(a1-6)]Man(b1-4)GlcNAc(b1-4)GlcNAc
# How it was run: as §1
# [13] = molecular target: Gal(b1-3)GlcNAc(a1-6)Gal(b1-4)GlcNAc
# How it was run: as §1
# [14] = molecular target: Gal(b1-3)GlcNAc(b1-2)Man(a1-3)[Gal(b1-3)GlcNAc(b1-2)Man(a1-6)]Man(b1-4)GlcNAc(b1-4)GlcNAc
# How it was run: as §1
# [15] = molecular target: Gal(b1-3)[GlcNAc(b1-6)]GalNAc
# How it was run: as §1
# [16] = molecular target: Gal(b1-4)GlcNAc(b1-2)Man
# How it was run: as §1
# [17] = molecular target: Gal(b1-4)GlcNAc(b1-2)Man(a1-3)Man(b1-4)GlcNAc(b1-4)GlcNAc
# How it was run: as §1
# [18] = molecular target: Gal(b1-4)GlcNAc(b1-2)Man(a1-3)[Gal(b1-4)GlcNAc(b1-2)Man(a1-6)]Man(b1-4)GlcNAc(b1-4)[Fuc(a1-6)]GlcNAc
# How it was run: as §1
# [19] = molecular target: Gal(b1-4)GlcNAc(b1-3)Gal(b1-3)GalNAc
# How it was run: as §1
# [20] = molecular target: Gal(b1-4)GlcNAc(b1-3)Gal(b1-4)GlcNAc(b1-2)Man(a1-3)[Gal(b1-4)GlcNAc(b1-3)Gal(b1-4)GlcNAc(b1-2)Man(a1-6)]Man(b1-4)GlcNAc(b1-4)GlcNAc
# How it was run: as §1
# [21] = molecular target: Gal(b1-4)GlcNAc(b1-3)Gal(b1-4)GlcNAc(b1-2)[Gal(b1-4)GlcNAc(b1-3)Gal(b1-4)GlcNAc(b1-6)]Man(a1-6)[Gal(b1-4)GlcNAc(b1-3)Gal(b1-4)GlcNAc(b1-2)Man(a1-3)]Man(b1-4)GlcNAc(b1-4)[Fuc(a1-6)]GlcNAc
# How it was run: as §1
# [22] = molecular target: Gal(b1-4)GlcNAc(b1-3)Gal(b1-4)GlcNAc(b1-3)Gal(b1-4)GlcNAc(b1-3)Gal(b1-4)GlcNAc(b1-3)Gal(b1-4)GlcNAc(b1-2)Man(a1-3)[Gal(b1-4)GlcNAc(b1-3)Gal(b1-4)GlcNAc(b1-3)Gal(b1-4)GlcNAc(b1-3)Gal(b1-4)GlcNAc(b1-3)Gal(b1-4)GlcNAc(b1-2)Man(a1-6)]Man(b1-4)GlcNAc(b1-4)GlcNAc
# How it was run: as §1
binder,measurement,setting,value
B1,glycan array binding signal (z-score),[1],3.58
same,glycan array binding signal (z-score),[2],-0.177
same,glycan array binding signal (z-score),[3],-0.051
same,glycan array binding signal (z-score),[4],-0.38
same,glycan array binding signal (z-score),[5],0.014
same,glycan array binding signal (z-score),[6],-0.242
same,glycan array binding signal (z-score),[7],-0.408
same,glycan array binding signal (z-score),[8],-0.18
same,glycan array binding signal (z-score),[9],4.31
same,glycan array binding signal (z-score),[10],-0.134
same,glycan array binding signal (z-score),[11],-0.054
same,glycan array binding signal (z-score),[12],5.85
same,glycan array binding signal (z-score),[13],-0.025
same,glycan array binding signal (z-score),[14],5.54
same,glycan array binding signal (z-score),[15],-0.03
same,glycan array binding signal (z-score),[16],-0.104
same,glycan array binding signal (z-score),[17],10.2
same,glycan array binding signal (z-score),[18],4.19
same,glycan array binding signal (z-score),[19],0.039
same,glycan array binding signal (z-score),[20],3.35
same,glycan array binding signal (z-score),[21],3.59
same,glycan array binding signal (z-score),[22],5.22

# — the supplement of paper PMC8728848
